# Out of some 410,000 compounds screened, about 1,200 (0.29%) were called active. Inconclusive results (about 2%) are left out. The sample holds actives, similar compounds and a random draw of the others, so the mix is not that of the screen. Unmarked numbers belong to inactive results. The call rests on the fitted dose curve; in most records, active means well fitted activation curve with a large enough effect; inconclusive means small, poorly fitted or top-dose-only effect; inactive means flat fitted curve, though single readings scatter.
# Experiment: qHTS of Nrf2 Activators; further: nearly all actives have a fitted effect of over 65% in size; on activation: % of control where 0% means no effect
# Conditions: AREc32 ARE-luciferase reporter (MCF7-derived line), luminescence, 24 h; series mostly up to 46.1 µM; activation: at the top concentration
# Method in brief: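 Each well held 1000 AREc32 cells, which were incubated with compound for 24 hr at 37 deg C after overnight attachment, and ARE reporter activity was quantified by firefly luciferase luminescence.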
# Potency means the concentration at half of the fitted maximal effect.
SMILES,activation,Potency
Cc1cccc(NC(c2cccc(F)c2)c2ccc3ccc(C)nc3c2O)n1 (stereo not drawn),14.1%,
Cc1nc(-c2ccccc2)sc1-c1nnc(C2CC2)o1,,15.8 µM (active)
O=C(N/N=C/c1cccc([N+](=O)[O-])c1)c1ccncc1,,12.6 µM (active)
CCc1cc2c(cc(C(=O)OC)n2Cc2nc(-c3ccc(C)cc3)oc2C)s1,-0.393%,
CCOCC(=O)Nc1cc(OC)c(Cl)cc1OC,-0.102%,
COc1cccc(C(=O)c2sc3nc(-c4ccccc4)cc(C(F)(F)F)c3c2N)c1,22.5%,
CC(=O)c1nn(-c2ccc(OC(F)(F)F)cc2)nc1Nc1ccccc1,1.31%,
CCC(=O)Nc1cccc(-c2nc3cc(C)ccc3o2)c1,8.65%,
COc1ccccc1N1CCN(S(=O)(=O)CCNC(=O)COc2ccc(F)cc2)CC1,2.57%,
O=C(Nc1c(-c2ccc(F)cc2)nc2ccccn12)c1cccc(F)c1,0.635%,
O/N=C(\c1ccc2c(c1)OCCO2)C1CCCCC1,-0.368%,
O=C(CSc1nc(Nc2ccc(F)c(F)c2)c2ccccc2n1)c1ccc(Cl)cc1,4.26%,
COc1cc(NC(=O)c2cc(C3CC3)nc3c2c(C)nn3-c2ccccc2)cc(OC)c1,0.696%,
COc1ccccc1CNC(=O)c1ccc(CS(=O)c2ccccc2Cl)o1 (stereo not drawn),0.406%,
O=C(/C=C/c1ccc2c(c1)OCCO2)c1ccc(O)cc1,,5.01 µM (active)
COc1ccc(C2NC(=O)N(C)C3=C2C(=O)N(c2ccc(C(=O)O)cc2)C3)cc1 (stereo not drawn),-0.886%,
CC(C)(C)OC(=O)N1CCC(c2c(C(=O)N3CCc4ccccc4C3)cnn2-c2ccc(F)cc2)CC1,0.152%,
COc1ccc([N+](=O)[O-])cc1NC(=O)COC(=O)/C=C/c1ccco1,,11.2 µM (active)
CCCN1CCc2nc(N3CCN(C)CC3)ncc2C1,-0.347%,
O=C(c1ccc(F)cc1)N1CCCC(C(=O)N2CCCCC2)C1 (stereo not drawn),-0.854%,
COCOc1cc(O)c(C(=O)/C=C/c2ccc(OCOC)c(OCOC)c2)c(OCOC)c1,10.4%,
COc1ccc(-n2ccnc(NCCc3ccc(Cl)cc3)c2=O)cc1OC,3.86%,
Cc1cc(C)nc(NS(=O)(=O)c2ccc(NC(=O)c3cc(=O)c4ccc(C)c(C)c4o3)cc2)n1,-0.437%,
Cc1ccc2[nH]c3c(=O)n(CC(=O)NC(C)C)ncc3c2c1,-0.0426%,
CCCS(=O)(=O)c1c(Nc2ccccc2C)sc(C(=O)c2ccccc2)c1N,-0.703%,

SMILES,activation,Potency
CCN(CC)c1cc(NC2CCCCC2)c2c3c(onc13)-c1ccccc1C2=O,0.327%,
COc1ccc(CCNC(=O)CCCn2c(=O)c3ccccc3n(Cc3ccc(F)cc3Cl)c2=O)cc1OC,-0.204%,
CN(C)C(=O)CSc1n[nH]c(-c2ccco2)n1,0.332%,
O=C(Nc1nnc(-c2ccccc2F)s1)c1ccccc1F,,3.16 µM (active)
c1ccc(-c2ccnc3nc(-n4cccc4)nn23)cc1,,12.6 µM (active)
CCCNC(=O)C1CCC(Cn2c(=O)c3sccc3n(Cc3ccccc3F)c2=O)CC1 (stereo not drawn),-0.818%,
COc1cccc(CNC(=O)CSc2c3c(nc4cc(Cl)ccc24)CCCC3)c1,19.1%,
Cc1nc(N)sc1-c1ccccc1,8.19%,
Cc1ccccc1CNC(=O)Cn1c(C)c2cnn(-c3ccccc3)c(=O)c2c1C,3.21%,
COc1ccc(NC(=O)c2ccc3nc(C(C)C)oc3c2)cc1OC,9.79%,
CC1CCCCN1Cc1c(O)ccc2c(=O)c(-c3cccc(Cl)c3)c(C(F)(F)F)oc12 (stereo not drawn),2.18%,
Cc1ccc2c(N)c(C(=O)c3ccccc3)sc2n1,,8.91 µM (active)
Brc1ccccc1C1N=C(c2ccccc2)NO1 (stereo not drawn),,6.31 µM (active)
Cc1ccc(-c2nc(SCc3ccc(Br)cc3)n3[nH]c(=O)cc3n2)cc1,9.22%,
CCCNC(=O)CCC(=O)N1Cc2ccccc2Oc2ncccc21,-0.631%,
Cc1cccc(NC(=O)Cn2nc(-c3ccc(Cl)cc3)c3ccccc3c2=O)c1,3.27%,
COc1cc(CCN=Cc2ccccc2O)c([N+](=O)[O-])cc1OC,0.105%,
CC(=O)c1ccc(NC(=O)CSc2c(C(C)C)cnc3c2c(=O)n(C)c(=O)n3C)cc1,-0.575%,
O=C(CN1C(=O)COc2ccccc21)Nc1ccc(F)cc1,,12.6 µM (active)
CSc1ccccc1NC(=O)CCS(=O)(=O)c1nc(-c2cccs2)cc(C(F)(F)F)n1,0.415%,
Cc1csc(NC(=O)C2CCN(S(=O)(=O)c3ccccc3)CC2)n1,-0.396%,
Cc1cc(-c2ccccc2)n2nc(-c3ccccc3)cc2n1,12.8%,
COc1cccc(C(=O)N(Cc2cccc(Cl)c2)Cc2ccco2)c1,8.54%,
CCN1CCN(c2cc(C)c3cc(NC(=O)c4cc(Cl)ccc4OC)ccc3n2)CC1,0.689%,
O=C(Nc1cc(-c2nc3ccccc3o2)ccc1Cl)c1cc([N+](=O)[O-])ccc1N1CCOCC1,-0.97%,

SMILES,activation,Potency
COC(=O)Cn1c(O)c(N=NC(=O)OC)c2ccccc21,4.09%,
Cc1ccc(C)c(N2CCN(C(c3ccccc3)c3nnc(-c4ccccc4)o3)CC2)c1 (stereo not drawn),3.85%,
O=C(Nc1ccc2ccccc2c1[N+](=O)[O-])c1ccccc1,,14.1 µM (active)
Cc1ccc(NC(=O)CN2C(=O)C(c3ccc(F)cc3)=NC23CCCCCC3)c(C)c1,-0.548%,
CC(C)c1ccc(NC(=O)C2CCN(c3nc(-c4ccc(C(C)C)cc4)no3)CC2)cc1,-5.01%,
O=C(CSc1nc2ccc([N+](=O)[O-])cc2[nH]1)c1ccc(Cl)cc1,,11.2 µM (active)
CN(C)c1ccnc2sc(C(=O)c3ccccc3)c(N)c12,,10 µM (active)
Cc1cc(NC(=O)c2ccc(-c3ccc(Cl)cc3)o2)cc(-c2nc3ncccc3o2)c1O,0.209%,
CCOC(=O)c1ccc(CSc2nnc3cc(C)c4ccccc4n23)cc1,2.48%,
O=C(COC(=O)/C=C/c1ccc2c(c1)OCO2)NC1CCS(=O)(=O)C1 (stereo not drawn),5.37%,
CCOc1ccc(CC(=O)NCCc2csc3nc(-c4ccccc4F)nn23)cc1,3.54%,
CC(C)n1c(O)c(N=Nc2ccccn2)c2ccccc21,,12.6 µM (active)
O=C(Nc1ccccc1Cl)Nc1cccc2cccnc12,,12.6 µM (active)
Cc1ccc(-c2noc(-c3nnn(-c4cccc(C(F)(F)F)c4)c3N)n2)cc1,-0.844%,
CCOC(=O)c1c(C)oc2nc(C)nc(Nc3ccc(CC)cc3)c12,0.634%,
CC(C)(C)c1ccc(C(=O)N2CCC(c3nc(-c4ccc(S(=O)(=O)N5CCCC5)cc4)no3)CC2)cc1,-0.309%,
COc1ccc(Br)cc1CN(C)CC(=O)Nc1cc([N+](=O)[O-])ccc1OC,0.584%,
COc1ccc(-c2nc3c4ccccc4n(CC(=O)Nc4ccc(C(C)=O)cc4)c(=O)n3n2)cc1,-0.364%,
Fc1ccc(CSc2nc(NCc3ccccc3)c3ccccc3n2)cc1,6.47%,
CCOc1cc(NC(=O)c2ccccc2C(=O)O)c(OCC)cc1NC(=O)c1ccccc1F,4.13%,
COc1cccc(N=C2SC(C(=O)Nc3cccc(Cl)c3)CC(=O)N2C)c1 (stereo not drawn),4.5%,
CCn1c2ccccc2c2nnc(N3CCN(c4cc(C)ccc4C)CC3)nc21,-0.21%,
COc1ccc(S(=O)(=O)c2c(Nc3cccc(Cl)c3)sc(C(=O)c3ccccc3)c2N)cc1,5.95%,
COCc1c(C(=O)OCC(=O)Nc2ccc(OC(F)F)cc2)oc2ccccc12,-0.783%,
Cc1cccc(C(=O)Nc2ccc(-c3nc4ncccc4o3)cc2C)c1,0.321%,

SMILES,activation,Potency
O=C(COc1ccccc1F)OCc1cc(=O)n2nc(C3CCCCC3)sc2n1,0.67%,
CCOc1ccc(CCNC(=O)c2ccc3c(c2)sc2nc(-c4ccc(F)cc4)cn23)cc1OCC,3.06%,
Cc1c(CCNC(=O)c2ccc(C(F)(F)F)cc2)sc2nc(-c3ccc(F)cc3)nn12,0.42%,
COc1cccc(N2CC(NC(=O)/C=C\c3ccccc3)CC2=O)c1 (stereo not drawn),0.229%,
COc1ccccc1CNC(=O)CCCCn1c(=O)c2ccccc2n(CC(=O)Nc2cc(Cl)ccc2C)c1=O,-0.0006%,
CN(C)CCN=c1cc(-c2ccccc2)oc2ccc(Cl)cc12,,11.2 µM (active)
CCOC(=O)c1ccc2c(c1)N(Cc1cccc(OC)c1)C(=O)c1ccccc1S2(=O)=O,5.65%,
CCc1cc2c(cc3c(=O)n(CC(=O)NCCc4ccc(OC)c(OC)c4)ncn32)s1,0.25%,
COc1ccc(Cc2nnc(SCC(=O)c3cccc([N+](=O)[O-])c3)n2C)cc1,0.136%,
Cc1ccc(CNC(=O)CSc2c3c(nc4cc(Cl)ccc24)CCCC3)cc1,26.8%,
COc1ccccc1NC(=O)c1cc(S(=O)(=O)NCCc2ccccc2)ccc1F,-0.532%,
Cc1csc(NC(=O)Nc2ccccc2[N+](=O)[O-])n1,,4.47 µM (active)
O=C(Nc1nnc(S(=O)(=O)N2CCCc3ccccc32)s1)c1cccc(F)c1,7.1%,
CCc1cccc(NC(=O)COC(=O)c2cc(=O)c3ccccc3o2)c1,,14.1 µM (active)
C=CCSc1nnc2c(n1)-c1cccc3cccc-2c13,,12.6 µM (active)
COc1ccc(OCCCC(=O)OC(C)C(=O)Nc2ccccc2[N+](=O)[O-])cc1 (stereo not drawn),0.218%,
Cc1ccc(-c2nnc(SCC(=O)NCc3ccccc3)nc2-c2ccc(C)cc2)cc1,5.5%,
O=S(=O)(c1ccc(Cl)cc1)c1nnn2c1nc(NC1CCCC1)c1sccc12,-0.774%,
Cc1nc(-c2ccccc2)sc1-c1nc(-c2ccccc2)ncc1S(=O)(=O)c1ccccc1,0.0302%,
CN(C(=O)c1ccccc1)c1nccnc1C#N,-0.11%,
COc1ccc(Cl)cc1S(=O)(=O)N1CCC(c2ccncc2)CC1,3.31%,
CCCOc1ccc(-c2cccc(NS(=O)(=O)c3ccccc3)c2)nn1,5.26%,
COc1ccc(-c2csc(-c3c(N)c(C(=O)c4ccc(OC)c(OC)c4)n4ccccc34)n2)cc1,-0.693%,

# Source: PubChem BioAssay AID624171 (National Center for Advancing Translational Sciences (NCATS), 2012)
